# Assay results: PubChem BioAssay AID1345082 (National Center for Advancing Translational Sciences (NCATS), 2018)
# Among all 94,000 compounds or so, about 4,000 (4.3%) were called active. A call without a number means that no potency is given here. Roughly 29% stayed inconclusive and do not appear here. The sample holds actives, similar compounds and a random draw of the others, so the mix is not that of the screen. The call rests on the fitted dose curve; in most records, active means well fitted inhibition curve with a large enough effect; inconclusive means small, poorly fitted or top-dose-only effect; inactive means no such curve, though single readings can be large or run the other way.
# Assay: Cytotoxic Profiling in NIH 3T3 Cell Line of Diverse Libraries Using Quantitative High-Throughput Screening; further: nearly all actives have a fitted effect of over 55% in size
# Conditions: NIH 3T3 viability, CellTiter-Glo ATP luminescence, 48-72 h; series mostly up to 96.7 µM
# Outline: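 Viability of NIH 3T3 cells after 48 or 72 hr compound treatment at 37 °C was assessed by CellTiter-Glo, with luminescence imaged following a 10 min room-temperature step.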
# Potency means the concentration at half of the fitted maximal effect.
row,Structure (SMILES),Potency
1,O=C(CCn1cncn1)N1CCc2[nH]nc(-c3cccc4ccccc34)c2C1,inactive
2,CNC(=O)N1CCC(C2CCN(C(=O)CSC)C2)CC1 (stereo not given),inactive
3,O=C(NC1CCCC1)N1CCC(c2noc(-c3ccccc3)n2)C1 (stereo not given),39.8 µM (active)
4,O=C(Cn1ccnc1)N1CCC(c2noc(-c3ccncc3)n2)C1 (stereo not given),inactive
5,Cn1cc(CN2CCOC[C@H]2c2ncc(-c3cccc(F)c3)[nH]2)c2ccccc21,39.8 µM (active)
6,Cc1noc(C)c1-c1nccc2c(=O)cc(N3CCOCC3)oc12,100 µM (active)
7,CC1=C[C@@H](CNC2CCN(C)CC2)[C@H](C(C)C)C[C@H]1Cc1nc2ccccc2[nH]1,35.5 µM (active)
8,C=CCNC(=O)c1ccc2ccnn2c1,inactive
9,Cc1cccc(C(=O)N2C[C@@H](COc3ccccc3)[C@H](C(N)=O)C2)c1,inactive
10,CNC(=O)c1cn2c(n1)CN(C(C)=O)CC2,inactive
11,O=C(NC1CCCC1)NC1CCN(c2ccc3nnc(-c4ccccc4)n3n2)CC1,inactive
12,COCc1cccc(-c2n[nH]c3c2CC(=O)N(c2ccccc2)C3)c1,inactive
13,O=C(C[C@@H]1CCNC[C@@H]1Cc1cc(-c2ccc(F)cc2)on1)NCCN1CCOCC1,inactive
14,COc1ccc(CC(=O)NC2CCCc3c2[nH]c2ccccc32)cc1 (stereo not given),31.6 µM (active)
15,CCc1noc(-c2ccn3c(CNC(=O)c4ccco4)nnc3c2)n1,inactive
16,CC(=O)N1CCCC(c2nn(-c3ccccc3)c(=O)[nH]2)C1 (stereo not given),inactive
17,Cc1ccc(C(=O)N2C[C@@H](CO)[C@H](c3ccncc3)C2)c(C)c1,inactive
18,CC(=O)NCCC(=O)N1Cc2ccccc2CC2(CCCCN2CC2CCNC2)C1 (stereo not given),inactive
19,CC1=C[C@@H](CNC(=O)CC2(CC(=O)O)CCCC2)[C@H](C(C)C)C[C@H]1Cc1nc2c(C)cccc2[nH]1,inactive
20,CN1CCCN(C(=O)c2ccoc2)c2ccccc21,inactive
21,COc1ccc(NC(=O)O[C@@H]2CO[C@H]3[C@@H]2OC[C@@H]3NC(=S)Nc2cccc3ccccc23)cc1,inactive
22,CC1=C[C@@H](CNC(=O)NC(C)C)[C@H](C(C)C)C[C@H]1Cc1nnc(-c2ccncc2)o1,56.2 µM (active)

row,Structure (SMILES),Potency
1,O=C(Nc1ccccc1)O[C@@H]1CO[C@H]2[C@@H]1OC[C@@H]2NS(=O)(=O)c1cccc2cccnc12,inactive
2,O=C(O)CCn1ncc2cc(OC3CCN(C(=O)C4CCCC4)CC3)ccc21,44.7 µM (active)
3,c1ccc2sc(C3CCCN(Cc4cc5n(n4)CCNC5)C3)nc2c1 (stereo not given),inactive
4,CCN1CCN(C(=O)C2CCCCN2Cc2ccc(-c3cc(F)ccc3OC)cc2)CC1 (stereo not given),35.5 µM (active)
5,CC(C)c1ccc([S+](=O)([O-])N2CCN(c3cccc(CN(C)[S+](C)(=O)[O-])c3F)CC2)cc1,35.5 µM (active)
6,O=C1NCCCCCN(C(=O)NCCc2ccccc2)[C@H]2CCC[C@@H]12,inactive
7,Cc1cccc(C)c1NC(=O)N(C)CC1CCOCC1,inactive
8,COc1cccc(C(=O)N2CCC(c3nn(-c4ccccc4)c(=O)[nH]3)CC2)c1,inactive
9,C=CCOC(=O)Nc1nc2c(s1)C[C@@H]1[C@](C)(CO)[C@H](O)CC[C@@]1(C)[C@@H]2CC(=O)N(CC)CC,inactive
10,CN(C(=O)c1ccccc1)C1CCc2ccccc21 (stereo not given),inactive
11,COCc1cc(C[C@@H]2CC[C@H](O)[C@@H](CN(C)C)O2)no1,inactive
12,CN(Cc1ccccc1)Cc1cc(CC2(NCc3ccc(CO)o3)COC2)no1,inactive
13,O=c1[nH]c(C2CCCN([S+](=O)([O-])c3cccc(C(F)(F)F)c3)C2)nn1-c1ccc(F)cc1 (stereo not given),inactive
14,O=C(Nc1ccccc1)N1CCCC(c2nn(-c3ccccn3)c(=O)[nH]2)C1 (stereo not given),inactive
15,CC1(C(=O)NCc2ccc3c(c2)OCO3)CCc2cnc(NCc3ccccc3)nc21 (stereo not given),3.16 µM (active)
16,Cn1c(=O)n([C@H]2CCCN(C(=O)C3CC=CC3)C2)c2ncccc21,inactive
17,Cc1ccc(CCN2C[C@]34C=C[C@H](O3)C(C(=O)N(C)Cc3nccn3C)C4C2=O)cc1 (stereo not given in full),inactive
18,O=C(NC1CCOC1)c1ccc2oc(-c3ccc(C(F)(F)F)cc3)nc2c1 (stereo not given),inactive
19,CC(=O)N1CCC(NC[C@H]2O[C@H](Cc3cc(-c4cccc(O)c4)on3)CC[C@@H]2O)CC1,inactive
20,O=C(NC1CC1)c1cc2n(n1)CCN(C(=O)c1ccc3n[nH]nc3c1)C2,inactive
21,COc1ncccc1CNC[C@H]1COCc2nc3cc(C(F)(F)F)ccc3n21,inactive
22,COc1ccccc1-c1ccc(C(=O)O)cc1,inactive

row,Structure (SMILES),Potency
1,Cc1ccc(-n2nc3n(c2=O)CCN(C(=O)C(C)(C)C)C3)cc1,50.1 µM (active)
2,Cc1cnc(CCNC(=O)c2ccco2)n1C1CCC1,inactive
3,COc1ccc(F)cc1-c1ccc(CN2CCC(NC(=O)c3ccccc3)C2)cc1 (stereo not given),35.5 µM (active)
4,COc1ccc(CNC(=O)c2c(C)sc3ccn(CC(C)C)c(=O)c23)cc1OC,inactive
5,CCn1nccc1C(=O)N1CCCCCC1c1nc(C2CC2)no1 (stereo not given),inactive
6,CCNC(=O)O[C@@H]1CO[C@H]2[C@@H]1OC[C@@H]2NC(=O)c1cccc(C(=O)OC)c1,inactive
7,O=C(CCc1conc1-c1ccccc1)NCc1ccco1,inactive
8,COc1ccc(CC(=O)NC2CCN(Cc3ccc(-c4ccccc4OC)cc3)C2)cc1 (stereo not given),31.6 µM (active)
9,CC[C@H]1CN(C(=O)Nc2ccccc2)CC[C@H]1CC(=O)Nc1ccccc1,inactive
10,CC1=C[C@@H](CN(C)CCc2ccccn2)[C@H](C(C)C)C[C@H]1Cc1nnc(-c2ccccc2F)o1,35.5 µM (active)
11,CCCN1C(=O)Cc2ccccc2C1C(=O)NCc1cccc(OC)c1OC (stereo not given),inactive
12,COc1ccccc1N1CCN(C(=O)CCc2conc2-c2ccccc2F)CC1,inactive
13,O=C1NC(=NC2CCCCC2)C2(CCCN([S+](=O)([O-])c3ccccc3)C2)N1c1cc(F)cc(F)c1 (stereo not given),inactive
14,COc1ccccc1C(=O)N1CCC2(CC1)C(=NC1CCCCC1)NC(=O)N2c1cccnc1,inactive
15,Cn1ncc2c(C(=O)N3CCC(c4ccccc4)CC3)cc(-c3ccc(F)cc3)nc21,39.8 µM (active)
16,CS(=O)(=O)c1ccc(CN2CCOC(c3cccnc3)C2)cc1 (stereo not given),inactive
17,CCCCOC(=O)N1CC(=O)N(Cc2ccco2)CC(O)C1 (stereo not given),inactive
18,CN1CCNc2nc(CNc3cccc(F)c3)n(Cc3ccccc3)c2C1=O,inactive
19,CCc1cc(N2CCN(CC3(O)CCCNC3)CC2)ncn1 (stereo not given),inactive
20,Cc1ccc(NC(=O)N[C@@H]2C=C(C(=O)NCCC(N)=O)C[C@@H](O)[C@@H]2O)cc1,inactive
21,Cc1oc(-c2cccs2)nc1CN1CCOC(Cc2ccccc2)C1 (stereo not given),inactive
